In the library only some 2.3% were active in any assay of this set; here they are far more common.
CHRM1 PAM: human M1 muscarinic receptor positive allosteric modulators, primary screen, CHO-K1 cells, Fluo-8 calcium fluorescence, 1536-well | Muscarinic acetylcholine receptor M1 (Homo sapiens), P11229 | CHO-K1 hM1, ACh EC20; 0% = ACh EC20, 100% = maximal ACh | activation, % at 3 µM | actives 0.088% (n = 360,000) | AID 588819, 2011; in the data active = activation above about 19%, passing the limit was not always enough
Target sequence (P11229 whole entry, looked up): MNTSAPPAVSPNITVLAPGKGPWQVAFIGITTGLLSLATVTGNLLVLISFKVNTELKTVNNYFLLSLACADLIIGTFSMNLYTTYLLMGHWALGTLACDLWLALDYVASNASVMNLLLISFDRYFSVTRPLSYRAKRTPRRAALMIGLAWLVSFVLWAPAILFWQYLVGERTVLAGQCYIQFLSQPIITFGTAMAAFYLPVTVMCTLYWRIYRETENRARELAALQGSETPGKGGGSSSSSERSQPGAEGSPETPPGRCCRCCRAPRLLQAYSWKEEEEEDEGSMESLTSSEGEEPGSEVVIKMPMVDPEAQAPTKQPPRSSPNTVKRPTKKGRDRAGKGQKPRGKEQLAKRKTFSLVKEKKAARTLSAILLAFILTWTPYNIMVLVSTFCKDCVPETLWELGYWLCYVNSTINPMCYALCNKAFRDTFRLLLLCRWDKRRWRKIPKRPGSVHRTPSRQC
CHO-K1 Ca ag: counter-screen for M1 agonists: effect in parental CHO-K1 cells; AID 602248, 2012; activation, % at 3 µM; actives 0.48% (n = 360,000); Fluo-8 calcium fluorescence; scaled to maximal ATP response, vehicle zero; in the data active = activation above about 15%;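 note: untransfected CHO-K1 host cells lacking M1 receptor as counterscreen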
M1 antag: human M1 muscarinic receptor antagonists, primary screen, CHO-K1 cells, Fluo-8 calcium fluorescence, 1536-well; Muscarinic acetylcholine receptor M1 (Homo sapiens), P11229; CHO-K1 hM1, ACh EC80 antagonist; inhibition, % at 3 µM; actives 1.3% (n = 360,000); AID 588852, 2011;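 active = percent inhibition above its own plate's cutoff, namely the mean of that plate's compound wells plus 3 SD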;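 note: peak over basal fluorescence ratio during 140 s after agonist addition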
M1 ag: human M1 muscarinic receptor agonists, primary screen, Fluo-8 calcium fluorescence, CHO-K1 cells, HTS | Muscarinic acetylcholine receptor M1 (Homo sapiens), P11229 | AID 588814, 2011 | actives 0.33% (n = 360,000) | activation, % at 3 µM | CHO-K1 hM1, agonist mode; 0% DMSO, 100% acetylcholine EC100;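 active = activation above the run's mean compound activation plus 3 SD, cut at about 16% in these data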;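 note: peak over basal fluorescence ratio within a 140 s kinetic read after compound addition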
CHO-K1 Ca antag: counter-screen for M1 antagonists: effect in parental CHO-K1 cells | ATP-induced calcium, Fluo-8 fluorescence | inhibition, % at 3 µM | actives 0.6% (n = 360,000);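 active = inhibition above a per-plate cutoff, the plate's mean sample inhibition plus 3 SD, cut at about 24% in these data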
CHO-K1 Ca PAM: nonselective calcium activators in parental CHO-K1 cells, primary screen, counter-screen for M1 PAM project, cell-based, Fluo-8 calcium fluorescence, full deck, 1536-well; activation, % at 3 µM; AID 602247, 2012; ATP EC20; 0% at ATP EC20, 100% at ATP max; actives 0.02% (n = 360,000);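 active = activation above the run cutoff, the mean activation of all test compounds plus 3 SD, cut at about 40% in these data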;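 note: peak over basal fluorescence ratio in a 140 s read after ATP addition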
A number is an active result; 0 = inactive.

SMILES | CHRM1 PAM | CHO-K1 Ca ag | M1 antag | M1 ag | CHO-K1 Ca antag | CHO-K1 Ca PAM
CN(C(=O)COC(=O)c1n[nH]c2ccccc12)C1CCS(=O)(=O)C1 (configuration not stated) | 0 | 0 | 0 | 0 | 0 | 0
Cc1c(N2C(=O)c3ccc(Br)cc3C2=O)c(=O)n(-c2ccccc2)n1C | 0 | 0 | 74 | 0 | 0 | 0
CCCCNc1cc(C)nc(NCc2ccccc2)n1 | 0 | 0 | 30.0 | 0 | 25.9 | 0
Cc1cc(/C=C(\C#N)C(=O)NCc2ccccc2)c(C)[nH]1 | 0 | 0 | 0 | 0 | 0 | 0
CCOC(=O)C1CCN(C2CCN(Cc3nc(-c4ccccc4)no3)CC2)CC1 | 0 | 0 | 0 | 0 | 0 | 0
OC(CC#CCN1CCCC1)(c1ccccc1)c1ccccc1 | 0 | 0 | 100 | 0 | 0 | 0
O=C(Nc1ccc2c(c1)OCO2)Nc1ccc2c(c1)OCO2 | 0 | 0 | 0 | 0 | 0 | 0
O=C(NCC1CCCO1)c1ccccc1OCc1ccc(Cl)cc1 (configuration not stated) | 0 | 0 | 0 | 0 | 0 | 0
CCc1nc2ccc(C(=O)N3CCN(S(=O)(=O)CC)CC3)cn2c1N(CC)C(=O)NCCc1ccccc1 | 0 | 0 | 0 | 0 | 0 | 0
CCN(CC(=O)Nc1c(F)cccc1F)C(=O)CCN1C(=O)c2cccc([N+](=O)[O-])c2C1=O | 0 | 0 | 0 | 0 | 0 | 0
CC(C)(C)C(O)(CC#CCN1CCCC1)c1ccccc1 (configuration not stated) | 0 | 0 | 98 | 0 | 0 | 0
N=C1/C(=C\c2ccc(OC(=O)c3ccccc3Cl)cc2)C(=O)N=C2SC(N3CCOCC3)=NN12 | 0 | 0 | 0 | 0 | 0 | 0
CC(=O)Nc1ccc(S(=O)(=O)Nc2ccc(Cc3ccncc3)cc2)cc1 | 0 | 0 | 0 | 0 | 0 | 0
COc1ccc(NC(=O)C(Sc2ccccc2)c2ccccc2)c(OC)c1 (configuration not stated) | 0 | 0 | 0 | 0 | 0 | 43
COc1ccc(NC(=O)Cn2c(CCC(=O)O)ccc2-c2ccc(C)cc2)cc1 | 0 | 0 | 0 | 0 | 0 | 0
COc1ccc(OC)c(NS(=O)(=O)c2ccc(-n3cccn3)cc2)c1 | 0 | 0 | 0 | 0 | 26 | 0
COc1ccc(C(CC(=O)Nc2nccs2)C(C)C)cc1 (configuration not stated) | 0 | 19.3 | 0 | 0 | 0 | 0
CCc1cccc(NC(=O)C2CCCN(S(=O)(=O)c3cccnc3)C2)c1 (configuration not stated) | 0 | 0 | 0 | 0 | 0 | 0
COc1cc(CN2CCN(C(c3ccccc3)c3ccccc3)CC2)cc(OC)c1OC | 0 | 0 | 96 | 0 | 0 | 0
COCCNC(=O)c1ccc2c(=O)n(CCCN3CCCC3=O)c(=S)[nH]c2c1 | 0 | 0 | 0 | 0 | 0 | 0
CCCCN(C(=O)c1ccc(N(C)S(=O)(=O)c2ccc(C)cc2)cc1)c1c(N)n(CC(C)C)c(=O)[nH]c1=O | 0 | 0 | 0 | 0 | 0 | 0
COC(=O)c1cc[n+](CC(=O)c2ccccc2)cc1 | 0 | 0 | 0 | 30 | 0 | 0
Cc1ccc(CNC(=O)COC(=O)c2ccc(S(=O)(=O)NCc3ccco3)cc2)cc1 | 0 | 0 | 0 | 0 | 0 | 0
COc1ccc(NC(=S)N(CCCN2CCCC2)Cc2cccs2)cc1 | 0 | 0 | 55 | 0 | 0 | 0
CC(C)[C@H](NC(=O)c1ccccc1)C(=O)OCC(=O)Nc1sccc1C(N)=O | 0 | 0 | 0 | 0 | 0 | 0
SMILES | CHRM1 PAM | CHO-K1 Ca ag | M1 antag | M1 ag | CHO-K1 Ca antag | CHO-K1 Ca PAM
COc1cc(C2CC(=O)C=C(O)C2)cc(OC)c1OC (configuration not stated) | 0 | 0 | 0 | 0 | 25 | 0
O=C(Oc1cccc(Nc2ncnc3ccccc23)c1)c1ccccc1Cl | 0 | 0 | 25 | 0 | 25 | 0
Cc1ccc(OCC(=O)NNC(=S)NC(=O)C2CCCCC2)c(C)c1 | 0 | 0 | 0 | 20.2 | 0 | 0
NC(=O)CSc1nnnn1CC(CC(=O)O)c1ccccc1 (configuration not stated) | 0 | 0 | 0 | 0 | 24.8 | 0
Cc1cc(C)cc(NC(=O)CSc2nc3c(c(=O)[nH]2)CN(Cc2ccc(F)cc2)CC3)c1 | 0 | 0 | 0 | 0 | 0 | 0
CCn1ccnc1CN(C)Cc1cn[nH]c1-c1ccc(OC)c(F)c1 | 0 | 0 | 0 | 0 | 0 | 0
COc1ccc(Cl)cc1Cn1c(C)c(C(=O)NCc2cccc([N+](=O)[O-])c2)sc1=O | 0 | 0 | 80 | 0 | 0 | 0
O=C(c1c(Cl)nc2sccn12)N1CCN(c2cccc(Cl)c2)CC1 | 0 | 0 | 0 | 0 | 0 | 0
CN(C)CCNc1ncnc2oc(-c3ccccc3)c(-c3ccccc3)c12 | 0 | 15.9 | 0 | 0 | 0 | 0
CC(=O)Nc1cccc(NS(=O)(=O)c2ccc3c(c2)CCC(=O)N3)c1 | 0 | 0 | 0 | 0 | 0 | 0
CS/C(=N\N(C)C(N)=O)c1ccccc1 | 0 | 15.2 | 0 | 0 | 0 | 0
CC(Oc1ccc(F)cc1)c1ccnc2nc(/N=C/N(C)C)nn12 (configuration not stated) | 0 | 0 | 0 | 0 | 0 | 0
O=C(NCCCN1CCOCC1)C(=O)N/N=C/c1c(Cl)cccc1Cl | 0 | 0 | 0 | 0 | 0 | 0
CCN1CCN(c2ncc(C(=O)Nc3cc(Cl)ccc3OC)c3ccccc23)CC1 | 0 | 0 | 58 | 0 | 0 | 0
Cc1ccc([N+](=O)[O-])cc1NC(=O)c1ccc(-c2ccccc2)cc1 | 0 | 0 | 0 | 0 | 24 | 0
CCc1ccc(Nc2nnc(SCC(=O)NCCN3C(=O)CSC3=O)s2)cc1 | 0 | 0 | 0 | 0 | 0 | 0
CCC1CCCCN1C(=O)CCc1nnc(Cc2cc(OC)ccc2OC)o1 (configuration not stated) | 0 | 0 | 0 | 0 | 0 | 0
COc1ccc(C2/C=C\CN(C(=O)Nc3ccc(C(F)(F)F)cc3)CC(=O)N2Cc2ccc(F)cc2)cc1 (configuration not stated) | 0 | 0 | 37.9 | 0 | 0 | 0
CCOC(=O)c1c(-c2cccc([N+](=O)[O-])c2)cn2ccccc12 | 0 | 0 | 0 | 0 | 0 | 0
CC1(C)COC(c2cccc(C3=NC(C)(C)CO3)n2)=N1 | 0 | 0 | 0 | 0 | 0 | 0
COc1cc(-c2cc3nc4ccccc4n3c(N)c2C#N)cc(OC)c1OC | 0 | 0 | 36.9 | 0 | 0 | 0
C=CCn1c(C(C)C)nc2ccccc21 | 0 | 18 | 0 | 0 | 0 | 0
CC1(C(=O)O)CCC(C(=O)Nc2cccc(F)c2)C1(C)C (configuration not stated) | 0 | 0 | 0 | 0 | 0 | 0
CCCC1C2CN(C(C)C)CC=C2C(C#N)=C(N)C1(C#N)C#N (configuration not stated) | 0 | 0 | 38.1 | 0 | 0 | 0
OC(CC#CCN1CCCCC1)(c1ccccc1)c1ccccc1 | 0 | 0 | 97 | 0 | 0 | 0
CN(C)CCCn1c(SCC(=O)N2CC(=O)Nc3ccccc32)nc2ccccc2c1=O | 0 | 0 | 0 | 0 | 0 | 0

High-throughput results (PubChem BioAssay)
